Results filed as inconclusive are left out. Calls of active or inactive are those of the source.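 How the source made its calls: active means cell viability at or below a set limit in both duplicate runs, the limit being the all-compound median minus 4 SD (cut at about 23% in these data, passing the limit was not always enough); inconclusive means no clear call, values can overlap the other calls; inactive means the rest.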
experiment: viability of HCT116 without oncogenic beta-catenin – human colon tumor cells, pilot screen (AID 823); details: HCT116 beta-catenin knockout viability, CellTiter-Glo, 60 h; at 10 µM; stronger effect = lower value;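 further: 0% = wells killed by 20 µM Hyamine and 100% = untreated DMSO cell wells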

| SMILES | viability |
| --- | --- |
| CCCCSc1nc2c(cnn2-c2ccc(F)cc2)c(=O)[nH]1 | 104% (inactive) |
| C=C(Cl)COc1ccc2c(C)cc(=O)oc2c1 | 97.8% (inactive) |
| COc1ccc(NC(=O)CSc2nnc(Cc3cccn3C)n2-c2ccc(F)cc2)cc1OC | 94.5% (inactive) |
| CCCCSc1nc(CCC)cc(=O)[nH]1 | 99.6% (inactive) |
| Cc1noc(/C=C/N(C)C)c1S(=O)(=O)N1CCc2ccccc21 | 84.4% (inactive) |
| COc1cccc(/C=N/n2cnnc2)c1OCc1ccccc1 | 107% (inactive) |
| COC(=O)Cn1c(CN2CCOCC2)nc2c1c(=O)n(C)c(=O)n2C | 104% (inactive) |
| COc1ccc(N(CC(=O)Nc2cc(C)ccc2C)S(=O)(=O)c2c(C)nn(C)c2C)cc1 | 83.8% (inactive) |
| CCOC(=O)N1CCN(C(=O)c2c(-c3ccccc3)noc2C)CC1 | 104% (inactive) |
| O=C(CSc1ncnc2nc[nH]c12)c1ccc(Cl)cc1 | 39.8% (inactive) |
| Brc1ccccc1-c1nc(-c2ccccc2)no1 | 72% (inactive) |
| Cc1nc2ccc(S(=O)(=O)NC(C(=O)NCc3cccs3)C(C)C)cc2s1 (configuration not stated) | 102% (inactive) |
| COc1ccc(-n2c(Cc3cccn3C)nnc2SCC(=O)Nc2ccccc2)cc1 | 99.5% (inactive) |
| O=c1oc2c3c4c(cc2s1)CCCN4CCC3 | 101% (inactive) |
| COc1cc2c(cc1OC)C(C)N(C(=O)Cn1ncc3c1-c1ccccc1OC3)CC2 (configuration not stated) | 89.5% (inactive) |
| O=C(CSc1ccc2nnc(-c3ccccc3)n2n1)N1CCN(c2ccccc2)CC1 | 101% (inactive) |
| CCOC(=O)C1CCCN(C(=O)c2ccc(CS(=O)(=O)c3ccc(Br)cc3)o2)C1 (configuration not stated) | 100% (inactive) |

From PubChem BioAssay
